CYP2C19 inhib – blockers of cytochrome P450 2C19 activity – biochemical, luminescence, ADME assay, primary screen; CYP2C19 Supersomes, luciferin-H EGE luminescence, 30 min; inhibition, % at 5 µM; 96,000 tested, 21% active; AID 778, 2007;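 active = CYP2C19 inhibition above a set limit at 5 µM in the primary screen, cut at about 50% in these data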;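 also: plate controls were negative control wells for no effect and 2.5 mM tranylcypromine positive control for full effect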
CYP2C9 inh – blockers of cytochrome P450 2C9 activity – biochemical, luminescence, ADME assay, primary screen | CYP2C9 Supersomes, luciferin-H conversion | 96,000 tested, 20% active | inhibition, % at 5 µM | P11712;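 active = blocking of liver enzyme CYP2C9 beyond about 50% at 5 µM, limit read from the data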
Target sequence (P11712 whole entry, looked up): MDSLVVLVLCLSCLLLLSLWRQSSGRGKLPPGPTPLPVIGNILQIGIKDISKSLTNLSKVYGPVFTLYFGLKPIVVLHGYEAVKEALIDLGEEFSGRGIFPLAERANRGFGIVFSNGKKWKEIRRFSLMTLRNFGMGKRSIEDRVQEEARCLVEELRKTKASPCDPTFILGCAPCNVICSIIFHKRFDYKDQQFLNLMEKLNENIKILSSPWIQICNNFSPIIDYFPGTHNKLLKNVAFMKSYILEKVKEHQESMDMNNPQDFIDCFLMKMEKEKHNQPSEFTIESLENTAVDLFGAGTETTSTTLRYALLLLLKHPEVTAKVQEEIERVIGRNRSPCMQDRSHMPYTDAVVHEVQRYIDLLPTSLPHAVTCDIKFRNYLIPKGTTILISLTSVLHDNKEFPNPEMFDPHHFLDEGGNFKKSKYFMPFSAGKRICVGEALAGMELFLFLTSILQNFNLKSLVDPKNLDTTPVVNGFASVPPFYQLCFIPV
CYP2C9 activ – human CYP2C9 activators, primary screen, biochemical, luminescence; activation factor at 5 µM; Cytochrome P450 2C9 (Homo sapiens), P11712; recombinant CYP2C9, luciferin-H conversion; stronger effect = higher value; factor 1 = untreated enzyme, 0 = blocked; 96,000 tested, 1.4% active;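 active = activation factor of 2 or more for CYP2C9 at a 5 µM dose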;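 also: 0 = sulfaphenazole-blocked wells and 1 = vehicle-only wells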
PLK1 kinase inh – human PLK1 kinase inhibitors, primary screen, biochemical, TR-FRET; 97,000 tested, 0.53% active; AID 619, 2007; inhibition, % at 10 µM; Serine/threonine-protein kinase PLK1 (Homo sapiens), P53350; recombinant PLK1 kinase, TR-FRET peptide phosphorylation;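 active = inhibition of 50% or more in the single-concentration screen; inactive = inhibition below 50%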;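 also: 0% = DMSO max control and 100% = H-89 dihydrochloride min control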
CYP2C19 activ – human CYP2C19 activators, primary screen, biochemical, luminescence | AID 1025, 2008 | recombinant CYP2C19, luciferin-H EGE luminescence; stronger effect = higher value; 0 = fully inhibited enzyme, 1 = untreated enzyme | activation factor at 5 µM | Cytochrome P450 2C19 (Homo sapiens), P33261 | 96,000 tested, under 10 active;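 active = activation factor of at least 2 at 5 µM in the primary screen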;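 also: 0 = wells with 2.5 mM tranylcypromine and 1 = vehicle-only wells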
Plk1 PBD FP – Plk1 polo box domain binding inhibitors, primary screen, biochemical, fluorescence polarization; Serine/threonine-protein kinase PLK1 (Homo sapiens), P53350; Plk1 PBD phosphopeptide binding; inhibition, %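 (tested at about 20 µM)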; 97,000 tested, 0.13% active; AID 693, 2007; in the data active = inhibition above about 34%, passing the limit was not always enough
Starred values were filed as active, the others as inactive; x = no result shown. This is a sample that favours compounds with a hit; in the whole collection about 28% have one here.

SMILES	CYP2C19 inhib	CYP2C9 inh	CYP2C9 activ	PLK1 kinase inh	CYP2C19 activ	Plk1 PBD FP
COc1ccccc1C(=O)CSc1n[nH]c(N)n1	7.9	-203.4	3*	-8.3	0.9	-5.2
CCCn1c(N)c(C(=O)CSc2nnc(Cc3ccccc3)o2)c(=O)n(C)c1=O	x	x	x	-6.6	x	29.5
COc1cccc(-c2cc(C(=O)Nc3c(C)nn(Cc4ccccc4)c3C)no2)c1	26.7	53.6*	0.5	-14.1	0.7	11.0
CC12CCC(c3c(CO)nn(-c4ccccc4)c31)C2(C)C (stereo not given)	59.4*	-15.6	1.2	-2.9	0.4	-6.3
CCOc1ccc(-n2c(N)c(C(=O)NCc3ccco3)sc2=S)cc1	25.3	56.7*	0.4	-8.2	0.7	17.7
CCCn1c(NCc2ccc(N(C)C)cc2)nc2ccccc21	91.7*	23.7	0.8	-1.3	0.1	-21.6
COC(=O)CN1C(=O)C(O)(CC(=O)c2ccc(C)cc2)c2ccccc21 (stereo not given)	62.3*	32.5	0.7	x	0.4	x
Cc1cc(NS(=O)(=O)c2ccc(Cl)cc2)nn1CC(=O)NCc1ccco1	-14.4	-9.9	1.1	-10.8	1.1	2.5
CCOCCCn1c(C)nc2c(c1=O)c1nc3ccccc3nc1n2-c1ccc(C)cc1	-12.8	4.8	1	-6.7	1.1	-6.2
CN1CCN(Cc2cc(=O)oc3cc4c(cc23)CCC4)CC1	63.1*	63.6*	0.4	-12.2	0.4	2.9
CN(C1CCS(=O)(=O)C1)S(=O)C12CC3CC(CC(C3)C1)C2 (stereo not given)	x	x	x	-7.0	x	-7.4
COc1ccc(C2(O)CCN(C(=O)c3ccc4c(c3)OCO4)CC2)cc1	30.1	36.7	0.6	x	0.7	x
CCOC(=O)c1sc(NC(=O)C(CC)OC(=O)C(CC(C)C)NC(=O)c2ccccc2)nc1C (stereo not given)	54.8*	22.1	0.8	-7.9	0.5	2.1
O=C(NCCN1CCOCC1)c1csc2c1CCCC2	-9.4	-11.8	1.1	-17.0	1.1	5.8
CCN1C(=O)NC2C1N(S(C)(=O)=O)CCN2S(C)(=O)=O (stereo not given)	-4.3	-7.4	1.1	-15.1	1	12.7
CCOC(=O)C1CCN(S(=O)(=O)c2cnc[nH]2)CC1	57.9*	97.5*	0	x	0.4	x
CCOC(=O)c1c(CN2CCCCC2)n(C)c2ccc(OC)c(S(=O)(=O)c3ccccc3)c12	2.3	9.2	0.9	x	1	x
COc1cccc(Nc2nc(-c3ccc(O)cc3)cs2)c1	48.7	82.1*	0.2	10.2	0.5	18.4
CC(=O)Nc1cc(S(=O)(=O)C(F)(F)F)ccc1Cl	16.5	-29.7	1.3	-18.4	0.8	-11.2
COCCCNC(=O)c1c(NC(=O)C2COc3ccccc3O2)sc2c1CCCC2 (stereo not given)	82.4*	91.8*	0.1	0.3	0.2	-22.9
COc1ccccc1NC(=O)CN(c1ccc(C)cc1)S(=O)(=O)c1c(C)n[nH]c1C	69.7*	96.3*	0	-7.1	0.3	-6.0
c1ccc(OCc2nc(-c3ccccc3)no2)cc1	72.2*	37.2	0.6	-12.7	0.3	-7.3
Cc1nc(N2CCc3ccccc32)[nH]c(=O)c1CCC(C)C	x	x	x	-11.4	x	-10.4
CCOC(=O)c1c(NC(=O)c2cccs2)sc2c1CCCC2	3.3	0.5	1	-11.1	1	29.0
Cc1ccc(-n2cc(-c3ccccc3)[nH]c2=O)cc1F	49.5	13.2	0.9	x	0.5	x
O=C(NCc1ccc2c(c1)OCO2)c1ccc2c(c1)C(=O)N(Cc1cccnc1)C2=O	7.2	50.6*	0.5	-11.7	0.9	-13.8
Brc1ccc(-c2nnc3n2C2(CCCC2)Cc2ccccc2-3)o1	x	x	x	-11.2	x	9.6
CCCCOCCCNC(=O)C1CCCCC1	-1.1	-2.7	1	-8.9	1	-7.7
